Laboratory results as given in the supplement of paper PMC11732987, “Enantioselective OTUD7B fragment discovery through chemoproteomics screening and high-throughput optimisation” (Communications Chemistry, 2025).

Tests used:
Assay in all cases: log2 ratio of Biotin-Ahx-Ub-VS probe labelling (fragment/DMSO); higher = less target engagement (more negative = stronger competition), active = hit call of the paper (q ≤ 0.05, log2 ratio ≤ -1)
Conditions in all cases: compound concentration: 200 uM; treatment time: 3 h
USP34 = USP34 (UniProt Q70CQ2)
How it was run: (§1)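 The table lists average log2 ratios of fragment over vehicle, from an unpaired t-test on global-median-normalised Spectronaut label-free quantities. Proteins with ≥2 unique peptides were used. Samples were HEK293T lysate (495 µg) treated in triplicate with fragment at 200 µM or vehicle for 3 h, then with Biotin-Ahx-Ub-VS (0.5 µM final) for 1 h, with labelled DUBs NeutrAvidin-enriched and run by diaPASEF LC-MS/MS.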

USP36 = biological target: T1, USP36 (UniProt Q9P275)
T1 sequence (whole entry): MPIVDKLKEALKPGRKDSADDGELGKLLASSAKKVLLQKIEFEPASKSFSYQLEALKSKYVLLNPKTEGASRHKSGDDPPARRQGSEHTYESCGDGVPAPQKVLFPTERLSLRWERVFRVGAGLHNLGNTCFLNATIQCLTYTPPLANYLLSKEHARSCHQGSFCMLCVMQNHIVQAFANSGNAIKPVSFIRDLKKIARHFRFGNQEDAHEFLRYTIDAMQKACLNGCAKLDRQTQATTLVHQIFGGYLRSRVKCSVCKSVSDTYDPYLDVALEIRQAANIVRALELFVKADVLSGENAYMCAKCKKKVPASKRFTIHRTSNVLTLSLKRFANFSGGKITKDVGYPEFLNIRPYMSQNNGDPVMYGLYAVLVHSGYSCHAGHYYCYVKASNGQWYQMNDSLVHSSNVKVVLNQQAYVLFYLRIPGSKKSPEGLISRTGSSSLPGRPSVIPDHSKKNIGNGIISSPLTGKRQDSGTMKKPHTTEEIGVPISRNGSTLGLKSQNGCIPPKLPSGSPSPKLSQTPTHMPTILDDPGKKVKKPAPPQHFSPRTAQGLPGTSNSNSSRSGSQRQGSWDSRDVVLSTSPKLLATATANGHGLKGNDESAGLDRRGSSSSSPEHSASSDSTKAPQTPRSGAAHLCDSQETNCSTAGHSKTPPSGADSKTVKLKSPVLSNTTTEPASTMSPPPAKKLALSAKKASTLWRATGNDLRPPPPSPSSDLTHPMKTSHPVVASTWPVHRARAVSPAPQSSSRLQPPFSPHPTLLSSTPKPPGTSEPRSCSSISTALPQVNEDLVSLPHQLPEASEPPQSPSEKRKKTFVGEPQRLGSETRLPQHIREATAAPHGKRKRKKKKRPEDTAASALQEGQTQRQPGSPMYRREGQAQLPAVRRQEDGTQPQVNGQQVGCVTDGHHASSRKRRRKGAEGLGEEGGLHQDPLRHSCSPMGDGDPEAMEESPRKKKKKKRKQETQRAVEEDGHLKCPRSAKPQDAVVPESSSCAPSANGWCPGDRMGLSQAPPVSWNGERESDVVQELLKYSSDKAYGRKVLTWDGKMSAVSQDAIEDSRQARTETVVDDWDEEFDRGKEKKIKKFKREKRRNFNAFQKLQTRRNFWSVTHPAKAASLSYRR
How it was run: as §1

USP38 = biological target: T2, USP38 (UniProt Q8NB14)
T2 sequence (whole entry): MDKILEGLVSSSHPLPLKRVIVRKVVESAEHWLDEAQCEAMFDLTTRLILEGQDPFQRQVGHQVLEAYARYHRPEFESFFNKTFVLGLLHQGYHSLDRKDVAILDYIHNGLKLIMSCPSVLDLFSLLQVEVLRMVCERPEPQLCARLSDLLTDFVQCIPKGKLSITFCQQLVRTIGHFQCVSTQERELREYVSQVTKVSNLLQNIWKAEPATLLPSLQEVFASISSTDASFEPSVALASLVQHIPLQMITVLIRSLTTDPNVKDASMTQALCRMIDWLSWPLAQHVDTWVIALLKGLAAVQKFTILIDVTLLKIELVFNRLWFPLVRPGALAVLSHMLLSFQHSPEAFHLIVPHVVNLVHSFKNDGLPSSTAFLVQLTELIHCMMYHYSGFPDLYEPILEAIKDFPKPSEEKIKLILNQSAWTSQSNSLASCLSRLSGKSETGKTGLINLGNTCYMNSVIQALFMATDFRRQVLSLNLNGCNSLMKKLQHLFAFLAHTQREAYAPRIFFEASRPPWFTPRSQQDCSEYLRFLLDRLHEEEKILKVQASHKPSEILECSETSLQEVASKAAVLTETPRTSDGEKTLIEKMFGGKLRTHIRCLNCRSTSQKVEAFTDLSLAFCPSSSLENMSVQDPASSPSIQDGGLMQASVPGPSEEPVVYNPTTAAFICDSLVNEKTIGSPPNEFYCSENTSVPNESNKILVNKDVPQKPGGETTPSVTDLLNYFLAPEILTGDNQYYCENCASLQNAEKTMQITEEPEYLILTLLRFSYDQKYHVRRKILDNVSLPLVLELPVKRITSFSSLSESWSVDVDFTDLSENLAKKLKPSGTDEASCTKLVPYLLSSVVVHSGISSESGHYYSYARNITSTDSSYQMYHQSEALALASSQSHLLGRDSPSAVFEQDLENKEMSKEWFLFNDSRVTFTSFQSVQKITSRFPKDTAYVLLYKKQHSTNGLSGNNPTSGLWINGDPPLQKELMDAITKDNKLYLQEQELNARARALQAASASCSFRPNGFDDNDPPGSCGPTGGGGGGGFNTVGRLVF
How it was run: as §1

USP39 = biological target: T3, USP39 (UniProt Q53GS9)
T3 sequence (whole entry): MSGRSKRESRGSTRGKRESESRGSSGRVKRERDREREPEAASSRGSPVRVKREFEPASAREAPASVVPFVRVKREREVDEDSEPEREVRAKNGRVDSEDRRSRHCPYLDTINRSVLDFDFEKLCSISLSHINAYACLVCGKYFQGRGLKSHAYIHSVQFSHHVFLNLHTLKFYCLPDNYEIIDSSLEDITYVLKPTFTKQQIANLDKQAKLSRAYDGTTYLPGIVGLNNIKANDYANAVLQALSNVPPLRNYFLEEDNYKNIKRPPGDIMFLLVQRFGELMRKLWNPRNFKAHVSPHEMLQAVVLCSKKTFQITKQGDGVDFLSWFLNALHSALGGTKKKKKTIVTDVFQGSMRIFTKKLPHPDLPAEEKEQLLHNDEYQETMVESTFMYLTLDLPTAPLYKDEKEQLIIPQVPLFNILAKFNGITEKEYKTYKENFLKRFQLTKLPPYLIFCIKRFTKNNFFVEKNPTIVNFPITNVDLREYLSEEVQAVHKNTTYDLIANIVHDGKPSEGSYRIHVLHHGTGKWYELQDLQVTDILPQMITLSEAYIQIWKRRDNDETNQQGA
How it was run: as §1

USP4 = biological target: T4, USP4 (UniProt Q13107)
T4 sequence (whole entry): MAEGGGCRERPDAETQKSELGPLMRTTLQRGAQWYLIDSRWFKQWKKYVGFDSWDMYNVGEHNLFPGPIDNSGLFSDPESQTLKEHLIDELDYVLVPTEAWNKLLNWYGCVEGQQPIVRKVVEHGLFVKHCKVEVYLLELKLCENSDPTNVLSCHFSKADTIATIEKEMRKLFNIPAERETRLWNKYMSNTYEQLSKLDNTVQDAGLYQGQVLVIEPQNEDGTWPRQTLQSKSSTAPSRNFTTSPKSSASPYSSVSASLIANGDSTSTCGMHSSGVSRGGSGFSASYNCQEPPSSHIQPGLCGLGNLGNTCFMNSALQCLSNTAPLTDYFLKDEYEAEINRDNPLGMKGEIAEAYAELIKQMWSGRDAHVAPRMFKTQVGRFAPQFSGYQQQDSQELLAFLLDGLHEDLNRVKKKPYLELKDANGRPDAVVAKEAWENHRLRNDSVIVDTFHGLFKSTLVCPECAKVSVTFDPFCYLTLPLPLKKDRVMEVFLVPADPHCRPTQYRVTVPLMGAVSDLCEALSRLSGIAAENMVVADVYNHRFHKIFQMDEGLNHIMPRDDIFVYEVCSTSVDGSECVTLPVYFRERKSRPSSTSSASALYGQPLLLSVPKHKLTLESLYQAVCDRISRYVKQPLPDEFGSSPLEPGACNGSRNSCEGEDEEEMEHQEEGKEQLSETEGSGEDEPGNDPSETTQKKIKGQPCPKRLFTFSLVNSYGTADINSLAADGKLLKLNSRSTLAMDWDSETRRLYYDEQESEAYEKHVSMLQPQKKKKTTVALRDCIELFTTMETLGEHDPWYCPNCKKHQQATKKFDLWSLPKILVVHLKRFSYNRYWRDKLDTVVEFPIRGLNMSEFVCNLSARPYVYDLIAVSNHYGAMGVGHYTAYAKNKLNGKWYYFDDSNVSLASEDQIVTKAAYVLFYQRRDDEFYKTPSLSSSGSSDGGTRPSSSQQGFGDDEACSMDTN
How it was run: as §1

Measured: log2 ratio of Biotin-Ahx-Ub-VS probe labelling

Chain of USP34 (Q70CQ2 whole entry, the tested form may be a part): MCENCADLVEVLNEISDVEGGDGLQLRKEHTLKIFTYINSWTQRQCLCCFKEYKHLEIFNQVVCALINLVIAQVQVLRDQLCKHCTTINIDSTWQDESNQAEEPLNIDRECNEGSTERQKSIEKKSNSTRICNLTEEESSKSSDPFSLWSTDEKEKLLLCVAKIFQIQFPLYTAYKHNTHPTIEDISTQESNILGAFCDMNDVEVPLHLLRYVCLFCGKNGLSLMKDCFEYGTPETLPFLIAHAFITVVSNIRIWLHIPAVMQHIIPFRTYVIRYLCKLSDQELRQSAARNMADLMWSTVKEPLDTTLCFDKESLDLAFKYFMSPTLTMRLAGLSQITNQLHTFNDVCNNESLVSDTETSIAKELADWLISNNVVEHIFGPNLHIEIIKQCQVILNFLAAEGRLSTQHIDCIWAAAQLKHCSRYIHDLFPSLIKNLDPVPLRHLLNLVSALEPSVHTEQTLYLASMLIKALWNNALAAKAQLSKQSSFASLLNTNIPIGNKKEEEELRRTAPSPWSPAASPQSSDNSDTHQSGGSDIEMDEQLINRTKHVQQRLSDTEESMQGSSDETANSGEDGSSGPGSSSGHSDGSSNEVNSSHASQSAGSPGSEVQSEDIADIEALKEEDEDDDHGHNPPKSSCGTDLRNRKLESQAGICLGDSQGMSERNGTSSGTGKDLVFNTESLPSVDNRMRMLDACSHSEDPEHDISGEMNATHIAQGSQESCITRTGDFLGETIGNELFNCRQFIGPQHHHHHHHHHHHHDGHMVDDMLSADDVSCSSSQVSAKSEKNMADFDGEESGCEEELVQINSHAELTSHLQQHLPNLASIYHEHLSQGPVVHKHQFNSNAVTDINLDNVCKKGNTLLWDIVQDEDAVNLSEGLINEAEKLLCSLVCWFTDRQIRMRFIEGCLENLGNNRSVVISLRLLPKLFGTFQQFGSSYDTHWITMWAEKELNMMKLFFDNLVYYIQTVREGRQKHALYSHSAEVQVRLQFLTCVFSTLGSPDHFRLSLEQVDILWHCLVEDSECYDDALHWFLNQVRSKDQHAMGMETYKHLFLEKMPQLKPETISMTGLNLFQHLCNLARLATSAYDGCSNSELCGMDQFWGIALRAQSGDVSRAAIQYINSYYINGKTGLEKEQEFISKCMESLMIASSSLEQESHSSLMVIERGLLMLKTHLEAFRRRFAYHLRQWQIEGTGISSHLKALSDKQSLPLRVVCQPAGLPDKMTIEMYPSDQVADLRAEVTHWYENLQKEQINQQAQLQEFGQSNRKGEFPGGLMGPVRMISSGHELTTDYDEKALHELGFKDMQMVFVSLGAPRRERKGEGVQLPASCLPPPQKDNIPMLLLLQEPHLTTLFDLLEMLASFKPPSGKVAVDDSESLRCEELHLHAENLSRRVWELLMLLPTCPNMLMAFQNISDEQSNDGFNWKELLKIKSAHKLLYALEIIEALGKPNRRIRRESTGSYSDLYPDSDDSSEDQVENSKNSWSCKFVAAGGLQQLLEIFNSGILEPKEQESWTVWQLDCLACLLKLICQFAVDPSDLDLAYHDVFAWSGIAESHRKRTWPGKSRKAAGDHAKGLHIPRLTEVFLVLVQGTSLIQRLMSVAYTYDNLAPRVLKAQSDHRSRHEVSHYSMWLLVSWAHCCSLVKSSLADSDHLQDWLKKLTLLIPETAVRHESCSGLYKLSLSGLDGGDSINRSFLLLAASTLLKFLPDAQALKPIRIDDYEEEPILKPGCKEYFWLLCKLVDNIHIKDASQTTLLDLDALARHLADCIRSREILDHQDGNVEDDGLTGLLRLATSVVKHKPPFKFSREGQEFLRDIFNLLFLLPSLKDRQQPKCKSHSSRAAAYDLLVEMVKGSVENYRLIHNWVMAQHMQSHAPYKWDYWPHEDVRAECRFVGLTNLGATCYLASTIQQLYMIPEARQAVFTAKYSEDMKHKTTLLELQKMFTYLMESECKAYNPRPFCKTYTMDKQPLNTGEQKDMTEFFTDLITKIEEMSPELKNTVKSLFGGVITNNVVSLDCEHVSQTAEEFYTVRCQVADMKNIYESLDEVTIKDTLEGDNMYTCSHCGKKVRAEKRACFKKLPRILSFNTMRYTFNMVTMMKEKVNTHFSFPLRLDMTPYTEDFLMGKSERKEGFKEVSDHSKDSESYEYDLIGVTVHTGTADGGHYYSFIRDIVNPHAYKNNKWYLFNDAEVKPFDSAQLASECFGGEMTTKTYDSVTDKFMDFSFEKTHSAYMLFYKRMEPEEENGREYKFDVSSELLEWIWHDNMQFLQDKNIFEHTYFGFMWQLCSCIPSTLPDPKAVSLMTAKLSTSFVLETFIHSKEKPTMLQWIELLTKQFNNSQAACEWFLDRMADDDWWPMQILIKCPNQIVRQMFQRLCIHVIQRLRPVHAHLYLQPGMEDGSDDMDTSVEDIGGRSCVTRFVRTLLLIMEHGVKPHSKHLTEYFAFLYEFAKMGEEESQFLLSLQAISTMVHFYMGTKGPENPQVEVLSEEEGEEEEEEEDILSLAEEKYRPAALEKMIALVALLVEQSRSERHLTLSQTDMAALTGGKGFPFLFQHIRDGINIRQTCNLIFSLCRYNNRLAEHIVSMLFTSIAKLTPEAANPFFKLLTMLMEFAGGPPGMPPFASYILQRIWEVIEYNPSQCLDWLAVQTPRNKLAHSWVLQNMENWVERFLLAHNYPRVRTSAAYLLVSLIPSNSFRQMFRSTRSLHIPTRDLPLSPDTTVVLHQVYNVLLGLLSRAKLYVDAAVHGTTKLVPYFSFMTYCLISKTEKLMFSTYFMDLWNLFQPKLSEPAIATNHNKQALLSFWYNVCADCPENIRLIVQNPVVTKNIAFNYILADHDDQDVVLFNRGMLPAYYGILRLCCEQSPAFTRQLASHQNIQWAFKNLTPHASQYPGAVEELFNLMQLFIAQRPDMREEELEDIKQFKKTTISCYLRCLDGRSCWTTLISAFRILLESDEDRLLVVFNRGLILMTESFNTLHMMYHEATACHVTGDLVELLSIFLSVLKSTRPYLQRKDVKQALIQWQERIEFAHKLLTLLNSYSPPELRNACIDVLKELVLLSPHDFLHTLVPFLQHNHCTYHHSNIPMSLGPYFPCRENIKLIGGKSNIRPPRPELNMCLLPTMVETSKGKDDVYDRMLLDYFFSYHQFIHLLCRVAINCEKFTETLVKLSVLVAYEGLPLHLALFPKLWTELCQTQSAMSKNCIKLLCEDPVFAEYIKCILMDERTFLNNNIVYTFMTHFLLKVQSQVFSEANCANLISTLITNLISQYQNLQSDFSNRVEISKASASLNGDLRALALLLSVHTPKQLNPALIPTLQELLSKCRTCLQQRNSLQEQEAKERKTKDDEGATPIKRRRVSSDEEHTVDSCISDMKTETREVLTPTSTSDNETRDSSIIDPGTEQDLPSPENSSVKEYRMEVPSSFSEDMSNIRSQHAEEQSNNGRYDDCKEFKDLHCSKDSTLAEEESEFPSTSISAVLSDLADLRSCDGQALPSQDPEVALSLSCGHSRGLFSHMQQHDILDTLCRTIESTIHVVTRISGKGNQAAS

Cc1cccc(N2CCC(NC(=O)CCl)C2=O)c1 (stereo not given)
inactive: USP34 0.0479 | USP36 -0.0247 | USP38 -0.169 | USP39 -0.32 | USP4 -0.134
